Inconclusive results are not listed. Active and inactive are the calls of the source. Calls follow the shape of the dose curve; as a rule, active = well fitted curve in the direction sought with a large enough effect; inconclusive = small, poorly fitted or top-dose-only effect, or another doubt; inactive = no such curve, though single readings can be large; an effect the other way counts as inactive or inconclusive.
How the values were obtained:
KB-3-1 = assay: Cytotoxic Profiling of Annotated Libraries Using Quantitative High-Throughput Screening (AID 1296008); settings: Five cell lines viability, CellTiter-Glo ATP luminescence, 48-72 h; max response: stronger effect = lower value; also: nearly all actives have a fitted effect of over 60% in size; also: potency is read from the fitted curve at half-maximal effect; as to max response: % is scaled to controls: 0 for no effect and ±100 for the full control effect
Outline: (§1)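 Compounds were pin-transferred onto cells and incubated 48 or 72 hr at 37 degree Celsius, 95% humidity. CellTiter-Glo was added, plates sat 10 min at room temperature, then ATP-coupled luminescence was imaged as the viability read-out.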

NIH3T3 [1] = assay: as above; settings: Five cell lines viability, CellTiter-Glo ATP luminescence, 48-72 h; max response: stronger effect = lower value
Outline: as §1

HEK293T [2] = assay: qHTS assay to identify novel small-molecules to repurpose for Merkel cell carcinoma treatment (AID 1296009); settings: MCC and control cell lines, CellTiter-Glo viability, 72 h; at 44.8 µM (top of the series) unless noted; also: nearly all actives have a fitted effect of over 60% in size
Outline: (§2)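 Cells exposed to NPC (8-point) and MIPE (11-point) compound dilutions for 72 hr at 37 degree celsius; viability read by CellTiter-Glo luminescence, normalized to no-cell and DMSO in-plate controls.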

NIH3T3 [3] = assay: as above; settings: MCC and control cell lines, CellTiter-Glo viability, 72 h; at 44.8 µM (top of the series) unless noted
Outline: as §2

C33A = assay: Primary qHTS to identify gynecologic anti-cancer compounds using libraries of approved drugs and bioactive compounds (AID 1345084); settings: Gynecologic cancer cell panel viability, ATPlite luminescence, 48 h; series mostly up to 57.5 µM; also: nearly all actives have a fitted effect of over 55% in size; also: potency is read from the fitted curve at half-maximal effect; as to activity change, negative = cytotoxicity: % is scaled to controls: 0 for no effect and ±100 for the full control effect
Outline: (§3)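 Measured: luminescence after ATPlite addition (15 min, RT). Exposure: 48 h, 37 C, 5% CO2.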

CAOV3 = assay: as above; settings: Gynecologic cancer cell panel viability, ATPlite luminescence, 48 h; series mostly up to 57.5 µM
Outline: as §3

CASKI = assay: as above; settings: Gynecologic cancer cell panel viability, ATPlite luminescence, 48 h; series mostly up to 57.5 µM
Outline: as §3

Es-2 = assay: as above; settings: Gynecologic cancer cell panel viability, ATPlite luminescence, 48 h; series mostly up to 57.5 µM
Outline: as §3

HeLa = assay: as above; settings: Gynecologic cancer cell panel viability, ATPlite luminescence, 48 h; series mostly up to 57.5 µM
Outline: as §3

Hek293T [4] = assay: as above; settings: Gynecologic cancer cell panel viability, ATPlite luminescence, 48 h, control line for the selectivity index; series mostly up to 57.5 µM
Outline: as §3

JEG-3 = assay: as above; settings: Gynecologic cancer cell panel viability, ATPlite luminescence, 48 h; series mostly up to 57.5 µM
Outline: as §3

OV90 = assay: as above; settings: Gynecologic cancer cell panel viability, ATPlite luminescence, 48 h; series mostly up to 57.5 µM
Outline: as §3

CRL-7250 = normal cell line; assay: qHTS assay to identify novel small-molecules to repurpose for Merkel cell carcinoma treatment (AID 1296009); settings: MCC and control cell lines, CellTiter-Glo viability, 72 h; at 44.8 µM (top of the series) unless noted; also: nearly all actives have a fitted effect of over 60% in size
Outline: as §2

HACAT = assay: as above; settings: MCC and control cell lines, CellTiter-Glo viability, 72 h; at 44.8 µM (top of the series) unless noted
Outline: as §2

CC(=O)O[C@H]1C[C@@H](OC(C)=O)C(C)(C)C2C[C@@H](O)[C@]3(C)C(CC[C@@]4(C)[C@H](C5=CC(=O)OC5O)C[C@H]5O[C@]543)[C@]21C (stereo partly drawn)
inactive: max response (KB-3-1) 6.85% | outcome (NIH3T3 [1]) | outcome (HEK293T [2]) inactive [at 17.4 µM] | outcome (NIH3T3 [3]) inactive [at 17.4 µM] | Potency (C33A) | Potency (CAOV3) | Potency (CASKI) | Potency (Es-2) | Potency (HeLa) | Potency (Hek293T [4]) | Potency (JEG-3) | Potency (OV90)

CCN1C[C@]2(COC)[C@H](O)C[C@H](OC)[C@]34[C@@H]5C[C@]6(O)[C@H](OC(=O)c7ccccc7)[C@@H]5[C@@](O)([C@H]([C@H](OC)[C@H]23)[C@@H]14)[C@@H](O)[C@@H]6OC
inactive: max response (KB-3-1) 2.1% | outcome (NIH3T3 [1]) | outcome (CRL-7250) | outcome (HEK293T [2]) | outcome (NIH3T3 [3]) | Potency (C33A) | Potency (CASKI) | Potency (Es-2) | Potency (HeLa) | Potency (Hek293T [4]) | Potency (JEG-3) | Potency (OV90)

COc1c(C(C)C)cc2c(c1O)[C@@]1(C(=O)O)CCCC(C)(C)C1CC2 (stereo partly drawn)
inactive: outcome (KB-3-1) | max response (NIH3T3 [1]) 0.972% | outcome (CRL-7250) | outcome (HEK293T [2]) | Potency (C33A) | Potency (CAOV3) | Potency (CASKI) | Potency (Es-2) | Potency (HeLa) | Potency (Hek293T [4]) | Potency (JEG-3) | Potency (OV90)

C[C@]12CC[C@H]3[C@@H]([C@H](O)CC4=CC(=O)CC[C@@]43C)[C@@H]1CC[C@@H]2O
inactive: max response (KB-3-1) 5.15% | outcome (NIH3T3 [1]) | outcome (CRL-7250) | outcome (NIH3T3 [3]) | Potency (C33A) | Potency (CAOV3) | Potency (CASKI) | Potency (Es-2) | Potency (HeLa) | Potency (Hek293T [4]) | Potency (JEG-3) | Potency (OV90)

COC(=O)C12C(=O)C(C)(O)C(=O)C1(C)C(C)=CC1C34CCC(OC3=O)C(C)(CO)C4CCC12C (stereo not drawn)
inactive: outcome (KB-3-1) | outcome (NIH3T3 [1]) | outcome (CRL-7250) inactive [at 17.4 µM] | outcome (NIH3T3 [3]) inactive [at 17.4 µM] | Potency (C33A) | Potency (CAOV3) | Potency (CASKI) | Potency (Es-2) | Potency (HeLa) | Potency (Hek293T [4]) | Potency (JEG-3) | Potency (OV90)

OC1(c2ccc(Cl)cc2)c2ccccc2C2=NCCN21 (stereo not drawn)
inactive: max response (KB-3-1) 7.32% | outcome (NIH3T3 [1]) | outcome (CRL-7250) | outcome (NIH3T3 [3]) | Potency (C33A) | Potency (CAOV3) | Potency (CASKI) | Potency (Es-2) | Potency (HeLa) | Potency (Hek293T [4]) | Potency (JEG-3) | Potency (OV90)

CC(C)C1(OO)C=C2C(=O)CC3C(C)(C(=O)O)CCCC3(C)C2CC1 (stereo not drawn)
inactive: max response (KB-3-1) 7.41% | outcome (NIH3T3 [1]) | outcome (HACAT) | outcome (NIH3T3 [3]) | Potency (C33A) | Potency (CASKI) | Potency (Es-2) | Potency (HeLa) | Potency (Hek293T [4]) | Potency (JEG-3) | Potency (OV90)

CCCCCCn1c(=O)c(C(=O)Nc2ccc(C(=O)OCCC)cc2)c(O)c2ccccc21
inactive: outcome (KB-3-1) | max response (NIH3T3 [1]) 4.2% | outcome (HACAT) inactive [at 9.27 µM] | outcome (HEK293T [2]) inactive [at 9.27 µM] | activity change, negative = cytotoxicity (C33A) -0.0211% [at 11.6 µM] | activity change, negative = cytotoxicity (CASKI) 4.2% [at 11.6 µM] | activity change, negative = cytotoxicity (Es-2) 9.25% [at 11.6 µM] | activity change, negative = cytotoxicity (HeLa) 18.5% [at 11.6 µM] | activity change, negative = cytotoxicity (Hek293T [4]) 10.5% [at 11.6 µM] | activity change, negative = cytotoxicity (JEG-3) -0.73% [at 11.6 µM] | activity change, negative = cytotoxicity (OV90) 9.17% [at 11.6 µM]

N#C[C@@H](O[C@@H]1O[C@H](CO[C@@H]2O[C@H](CO)[C@@H](O)[C@H](O)[C@H]2O)[C@@H](O)[C@H](O)[C@H]1O)c1ccccc1
inactive: max response (KB-3-1) 5.22% | outcome (NIH3T3 [1]) | outcome (HACAT) inactive [at 17.4 µM] | outcome (NIH3T3 [3]) inactive [at 17.4 µM] | Potency (C33A) | Potency (CAOV3) | Potency (CASKI) | Potency (Es-2) | Potency (HeLa) | Potency (Hek293T [4]) | Potency (JEG-3) | Potency (OV90)

CN1[C@H]2C[C@H](OC(=O)[C@H](CO)c3ccccc3)C[C@@H]1[C@@H](O)C2
inactive: max response (KB-3-1) 1.1% | outcome (NIH3T3 [1]) | outcome (HACAT) | outcome (HEK293T [2]) | outcome (NIH3T3 [3]) | Potency (C33A) | Potency (CASKI) | Potency (Es-2) | Potency (HeLa) | Potency (Hek293T [4]) | Potency (JEG-3) | Potency (OV90)

COC1CC(OC2CCC3(C)C(=CCC4C3CCC3(C)C(C(C)OC5OC(COC6OC(CO)C(O)C(O)C6O)C(O)C(O)C5O)CCC43O)C2)OC(C)C1OC1OC(C)C(O)C(OC)C1O (stereo not drawn)
inactive: max response (KB-3-1) 9.26% | outcome (NIH3T3 [1]) | outcome (HACAT) inactive [at 9.27 µM] | outcome (NIH3T3 [3]) inactive [at 9.27 µM] | activity change, negative = cytotoxicity (C33A) 6.28% [at 11.6 µM] | activity change, negative = cytotoxicity (CAOV3) 3.88% [at 11.6 µM] | activity change, negative = cytotoxicity (CASKI) 4.6% [at 11.6 µM] | activity change, negative = cytotoxicity (Es-2) -3.02% [at 11.6 µM] | activity change, negative = cytotoxicity (HeLa) -1.19% [at 11.6 µM] | activity change, negative = cytotoxicity (Hek293T [4]) 5.95% [at 11.6 µM] | activity change, negative = cytotoxicity (JEG-3) -7.91% [at 11.6 µM] | activity change, negative = cytotoxicity (OV90) 0.938% [at 11.6 µM]

COC1C(O)C(OC2CCC3(C=O)C(CCC4C3CCC3(C)C(C5=CC(=O)OC5)CCC43O)C2)OC(C)C1OC1OC(CO)C(O)C(O)C1O (stereo not drawn)
active: Potency (KB-3-1) 485 nM | Potency (C33A) 501 nM | Potency (CAOV3) 2000 nM | Potency (Es-2) 891 nM | Potency (HeLa) 1260 nM | Potency (Hek293T [4]) 1000 nM | Potency (JEG-3) 2240 nM | Potency (OV90) 3550 nM
inactive: outcome (NIH3T3 [1]) | outcome (NIH3T3 [3]) inactive [at 17.4 µM]

COC1CC(OC2CCC3(C=O)C(CCC4C3CCC3(C)C(C5=CC(=O)OC5)CCC43O)C2)OC(C)C1OC1OC(CO)C(O)C(O)C1O (stereo not drawn)
inactive: outcome (NIH3T3 [1]) | outcome (NIH3T3 [3]) inactive [at 17.4 µM]
active: Potency (KB-3-1) 343 nM | Potency (C33A) 158 nM | Potency (CAOV3) 631 nM | Potency (CASKI) 1120 nM | Potency (Es-2) 355 nM | Potency (HeLa) 282 nM | Potency (Hek293T [4]) 398 nM | Potency (OV90) 891 nM

CCc1[nH]c2ccc(OC)cc2c1CCN(C)C
inactive: max response (KB-3-1) -6.67% | outcome (NIH3T3 [1]) | outcome (NIH3T3 [3]) | Potency (C33A) | Potency (CASKI) | Potency (Es-2) | Potency (HeLa) | Potency (Hek293T [4]) | Potency (JEG-3) | Potency (OV90)

CN(C(=O)Cc1ccccc1)C(CN1CCCC1)c1ccccc1 (stereo not drawn)
inactive: max response (KB-3-1) -9.97% | outcome (NIH3T3 [1]) | outcome (NIH3T3 [3]) | Potency (C33A) | Potency (CAOV3) | Potency (CASKI) | Potency (Es-2) | Potency (HeLa) | Potency (Hek293T [4]) | Potency (JEG-3) | Potency (OV90)

CN1C(=O)c2ccccc2NC(=O)[C@]12O[C@@H]2c1ccccc1
inactive: max response (KB-3-1) 8.97% | max response (NIH3T3 [1]) -7.39% | outcome (HEK293T [2]) | Potency (C33A) | Potency (CASKI) | Potency (Es-2) | Potency (HeLa) | Potency (Hek293T [4]) | Potency (JEG-3) | Potency (OV90)

COC1CC(O[C@H]2CC[C@]3(C=O)C4CC[C@]5(C)[C@@H](C6=CC(=O)OC6)CC[C@]5(O)[C@@H]4CC[C@]3(O)C2)OC(C)C1O[C@@H]1O[C@H](CO)[C@@H](O)[C@H](O)[C@H]1O (stereo partly drawn)
active: Potency (KB-3-1) 273 nM | Potency (C33A) 141 nM | Potency (Es-2) 355 nM | Potency (HeLa) 355 nM | Potency (Hek293T [4]) 501 nM
inactive: outcome (NIH3T3 [1]) | outcome (NIH3T3 [3]) inactive [at 17.4 µM]
